# Hit rate of the full screen: of about 5,500 compounds, about 2,000 (36%) were called active. Another 18% or so got no clear call; they are omitted. Some of the results follow. Unmarked numbers belong to inactive results. No stated cut-off is given here; in the data, active means normalized growth mostly below about 0.91 (no sharp cut-off); inconclusive means no clear call, values can overlap the other calls; inactive means mostly above about 0.92.
# Assay: chemical genetic growth profiling, strain panel (AID 1159580);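 further: tested at 20 µM; growth read once vehicle control cultures reached saturation at 30 °C; 1 = growth at the plate median or of vehicle wells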
# Settings: growth OD
smiles,measurement,setting,value
CCCC(C)C1(CC)C(=O)N=C(S)NC1=O (configuration not stated),normalized growth,"S. cerevisiae deletion strains, locus YJR075W, strain HOC1, stronger effect = lower value",1
same,normalized growth,"S. cerevisiae deletion strains, locus YKL009W, strain mrt4, stronger effect = lower value",0.908
same,normalized growth,"S. cerevisiae deletion strains, locus YKL068W, stronger effect = lower value",0.947
same,normalized growth,"S. cerevisiae deletion strains, locus YKL085W, strain MDH1 (second series), stronger effect = lower value",0.309 (active)
same,normalized growth,"S. cerevisiae deletion strains, locus YKL085W, strain MDH1, stronger effect = lower value",0.309 (active)
same,normalized growth,"S. cerevisiae deletion strains, locus YKL160W, strain elf1, stronger effect = lower value",0.982
same,normalized growth,"S. cerevisiae deletion strains, locus YKL190W, strain CNB1, stronger effect = lower value",1.02
same,normalized growth,"S. cerevisiae deletion strains, locus YKR001C, strain vps1, stronger effect = lower value",0.0973 (active)
same,normalized growth,"S. cerevisiae deletion strains, locus YKR026C, strain gcn3, stronger effect = lower value",0.984
same,normalized growth,"S. cerevisiae deletion strains, locus YKR091W, strain srl3, stronger effect = lower value",1.01
same,normalized growth,"S. cerevisiae deletion strains, locus YLL001W, strain dnm1, stronger effect = lower value",0.986
same,normalized growth,"S. cerevisiae deletion strains, locus YLL026W, stronger effect = lower value",1
same,normalized growth,"S. cerevisiae deletion strains, locus YLL041C, strain sdh2, stronger effect = lower value",0.994
same,normalized growth,"S. cerevisiae deletion strains, locus YLR027C, strain aat2, stronger effect = lower value",0.998
same,normalized growth,"S. cerevisiae deletion strains, locus YLR039C, strain RIC1, stronger effect = lower value",1.06
same,normalized growth,"S. cerevisiae deletion strains, locus YLR058C, strain SHM2, stronger effect = lower value",1
same,normalized growth,"S. cerevisiae deletion strains, locus YLR102C, strain apc9, stronger effect = lower value",0.0762 (active)
same,normalized growth,"S. cerevisiae deletion strains, locus YLR113W, strain HOG1, stronger effect = lower value",0.98
same,normalized growth,"S. cerevisiae deletion strains, locus YLR221C, strain rsa3, stronger effect = lower value",0.987
same,normalized growth,"S. cerevisiae deletion strains, locus YLR258W, strain gsy2, stronger effect = lower value",1
same,normalized growth,"S. cerevisiae deletion strains, locus YLR262C, strain YPT6 (second series), stronger effect = lower value",0.918
same,normalized growth,"S. cerevisiae deletion strains, locus YLR262C, strain YPT6, stronger effect = lower value",1.01
same,normalized growth,"S. cerevisiae deletion strains, locus YLR268W, strain sec22, stronger effect = lower value",0.0785 (active)
same,normalized growth,"S. cerevisiae deletion strains, locus YLR320W, strain mms22, stronger effect = lower value",0.987
same,normalized growth,"S. cerevisiae deletion strains, locus YLR330W, strain CHS5, stronger effect = lower value",1.01
same,normalized growth,"S. cerevisiae deletion strains, locus YLR342W, strain FKS1 (second series), stronger effect = lower value",1.04
same,normalized growth,"S. cerevisiae deletion strains, locus YLR342W, strain FKS1, stronger effect = lower value",0.998
same,normalized growth,"S. cerevisiae deletion strains, locus YLR357W, strain rsc2, stronger effect = lower value",0.961
same,normalized growth,"S. cerevisiae deletion strains, locus YLR370C, strain arc18, stronger effect = lower value",0.984
same,normalized growth,"S. cerevisiae deletion strains, locus YLR371W, strain rom2, stronger effect = lower value",0.077 (active)
same,normalized growth,"S. cerevisiae deletion strains, locus YLR384C, strain iki3, stronger effect = lower value",1
same,normalized growth,"S. cerevisiae deletion strains, locus YLR418C, strain cdc73, stronger effect = lower value",0.0993 (active)
same,normalized growth,"S. cerevisiae deletion strains, locus YML016C, strain PPZ1, stronger effect = lower value",1
same,normalized growth,"S. cerevisiae deletion strains, locus YML032C, strain rad52, stronger effect = lower value",0.789 (active)
same,normalized growth,"S. cerevisiae deletion strains, locus YML120C, strain ndi1, stronger effect = lower value",0.988
same,normalized growth,"S. cerevisiae deletion strains, locus YML124C, strain tub3, stronger effect = lower value",0.113 (active)
same,normalized growth,"S. cerevisiae deletion strains, locus YMR058W, strain fet3, stronger effect = lower value",1
same,normalized growth,"S. cerevisiae deletion strains, locus YMR078C, strain ctf18, stronger effect = lower value",0.124 (active)
same,normalized growth,"S. cerevisiae deletion strains, locus YMR125W, strain sto1, stronger effect = lower value",0.974
same,normalized growth,"S. cerevisiae deletion strains, locus YMR129W, stronger effect = lower value",0.971
same,normalized growth,"S. cerevisiae deletion strains, locus YMR205C, strain PFK2, stronger effect = lower value",0.97
same,normalized growth,"S. cerevisiae deletion strains, locus YMR223W, strain ubp8, stronger effect = lower value",0.0719 (active)
same,normalized growth,"S. cerevisiae deletion strains, locus YMR231W, strain pep5, stronger effect = lower value",1
same,normalized growth,"S. cerevisiae deletion strains, locus YMR263W, strain SAP30, stronger effect = lower value",1.01
same,normalized growth,"S. cerevisiae deletion strains, locus YMR307W, strain GAS1, stronger effect = lower value",0.992
same,normalized growth,"S. cerevisiae deletion strains, locus YNL067W, strain RPL9B, stronger effect = lower value",1.01
same,normalized growth,"S. cerevisiae deletion strains, locus YNL071W, strain lat1, stronger effect = lower value",1
same,normalized growth,"S. cerevisiae deletion strains, locus YNL128W, strain TEP1, stronger effect = lower value",1
same,normalized growth,"S. cerevisiae deletion strains, locus YNL153C, strain GIM3, stronger effect = lower value",0.999
same,normalized growth,"S. cerevisiae deletion strains, locus YNL183C, strain NPR1, stronger effect = lower value",0.923
same,normalized growth,"S. cerevisiae deletion strains, locus YNL209W, strain ssb2, stronger effect = lower value",0.982
same,normalized growth,"S. cerevisiae deletion strains, locus YNL233W, strain BNI4, stronger effect = lower value",0.999
same,normalized growth,"S. cerevisiae deletion strains, locus YNL248C, strain rpa49, stronger effect = lower value",0.988
same,normalized growth,"S. cerevisiae deletion strains, locus YNL250W, strain rad50, stronger effect = lower value",0.434 (active)
same,normalized growth,"S. cerevisiae deletion strains, locus YNL271C, strain bni1, stronger effect = lower value",0.163 (active)
same,normalized growth,"S. cerevisiae deletion strains, locus YNL298W, strain CLA4, stronger effect = lower value",0.372 (active)
same,normalized growth,"S. cerevisiae deletion strains, locus YNL307C, strain MCK1, stronger effect = lower value",0.0689 (active)
same,normalized growth,"S. cerevisiae deletion strains, locus YNL322C, strain KRE1 (second series), stronger effect = lower value",0.979
same,normalized growth,"S. cerevisiae deletion strains, locus YNL322C, strain KRE1, stronger effect = lower value",1.01
same,normalized growth,"S. cerevisiae deletion strains, locus YNR049C, strain mso1, stronger effect = lower value",0.992
same,normalized growth,"S. cerevisiae deletion strains, locus YNR052C, strain pop2, stronger effect = lower value",1.01
same,normalized growth,"S. cerevisiae deletion strains, locus YOL006C, strain TOP1, stronger effect = lower value",1.03
same,normalized growth,"S. cerevisiae deletion strains, locus YOL012C, strain htz1",0.212
same,normalized growth,"S. cerevisiae deletion strains, locus YOL147C, strain pex11, stronger effect = lower value",0.677 (active)
same,normalized growth,"S. cerevisiae deletion strains, locus YOR001W, strain rrp6, stronger effect = lower value",0.98
same,normalized growth,"S. cerevisiae deletion strains, locus YOR061W, strain CKA2, stronger effect = lower value",1.01
same,normalized growth,"S. cerevisiae deletion strains, locus YOR069W, strain VPS5, stronger effect = lower value",1.01
same,normalized growth,"S. cerevisiae deletion strains, locus YOR070C, strain gyp1, stronger effect = lower value",1
same,normalized growth,"S. cerevisiae deletion strains, locus YOR080W, strain dia2, stronger effect = lower value",0.989
same,normalized growth,"S. cerevisiae deletion strains, locus YOR083W, strain WHI5, stronger effect = lower value",0.988
same,normalized growth,"S. cerevisiae deletion strains, locus YOR106W, strain vam3, stronger effect = lower value",0.979
same,normalized growth,"S. cerevisiae deletion strains, locus YOR136W, strain idh2, stronger effect = lower value",0.0798 (active)
same,normalized growth,"S. cerevisiae deletion strains, locus YOR144C, strain elg1, stronger effect = lower value",1
same,normalized growth,"S. cerevisiae deletion strains, locus YOR184W, strain ser1, stronger effect = lower value",0.0729 (active)
same,normalized growth,"S. cerevisiae deletion strains, locus YOR231W, strain MKK1, stronger effect = lower value",0.994
same,normalized growth,"S. cerevisiae deletion strains, locus YOR265W, strain rbl2, stronger effect = lower value",0.986
same,normalized growth,"S. cerevisiae deletion strains, locus YOR270C, strain vph1, stronger effect = lower value",0.969
same,normalized growth,"S. cerevisiae deletion strains, locus YOR290C, strain snf2, stronger effect = lower value",0.997
same,normalized growth,"S. cerevisiae deletion strains, locus YOR316C, strain cot1, stronger effect = lower value",0.0718 (active)
same,normalized growth,"S. cerevisiae deletion strains, locus YPL051W, strain arl3, stronger effect = lower value",1
same,normalized growth,"S. cerevisiae deletion strains, locus YPL055C, strain LGE1, stronger effect = lower value",1.01
same,normalized growth,"S. cerevisiae deletion strains, locus YPL078C, strain atp4, stronger effect = lower value",0.981
same,normalized growth,"S. cerevisiae deletion strains, locus YPL106C, strain sse1, stronger effect = lower value",0.977
same,normalized growth,"S. cerevisiae deletion strains, locus YPL240C, strain hsp82, stronger effect = lower value",0.991
same,normalized growth,"S. cerevisiae deletion strains, locus YPL241C, strain CIN2, stronger effect = lower value",1.02
same,normalized growth,"S. cerevisiae deletion strains, locus YPL256C, strain CLN2, stronger effect = lower value",0.977
same,normalized growth,"S. cerevisiae deletion strains, locus YPR119W, strain clb2, stronger effect = lower value",0.101 (active)
same,normalized growth,"S. cerevisiae deletion strains, locus YPR141C, strain kar3, stronger effect = lower value",0.983
same,normalized growth,"S. cerevisiae deletion strains, locus YPR163C, strain tif3, stronger effect = lower value",0.0717 (active)
same,normalized growth,"S. cerevisiae deletion strains, locus YPR167C, strain met16, stronger effect = lower value",0.0756 (active)
same,normalized growth,"S. cerevisiae deletion strains, strain wtn01, stronger effect = lower value",0.06 (active)
same,normalized growth,"S. cerevisiae strains, strain wild type, stronger effect = lower value",1.01
